Whole data set: some 39,000 sequences, median “fluorescence intensity (a.u.)” near 4,300, cut for the highest 2% near 39,000. The sample as a whole holds a higher share of the highest values than the screen did.
What follows are sequences tested against T1, OsSMF1 (Oryza sativa, UniProt Q6ZLB0 1-436) (assay: protein-binding microarray (RPBM); PBS, 2% BSA, 51.3 ng/ul salmon testes DNA, 50 uM zinc acetate, 200 nM TF, 25 C, 1 h; high values mean tight binding). Settings: protein: recombinant; tags: N-terminal polyhistidine and DsRed monomer fusion (pET32a); chain copies: 2; label: CyDye5-dUTP incorporated in the synthesized complementary strand; 3' TTTTT single-stranded linker to array surface; dsDNA, one strand shown.
T1 sequence: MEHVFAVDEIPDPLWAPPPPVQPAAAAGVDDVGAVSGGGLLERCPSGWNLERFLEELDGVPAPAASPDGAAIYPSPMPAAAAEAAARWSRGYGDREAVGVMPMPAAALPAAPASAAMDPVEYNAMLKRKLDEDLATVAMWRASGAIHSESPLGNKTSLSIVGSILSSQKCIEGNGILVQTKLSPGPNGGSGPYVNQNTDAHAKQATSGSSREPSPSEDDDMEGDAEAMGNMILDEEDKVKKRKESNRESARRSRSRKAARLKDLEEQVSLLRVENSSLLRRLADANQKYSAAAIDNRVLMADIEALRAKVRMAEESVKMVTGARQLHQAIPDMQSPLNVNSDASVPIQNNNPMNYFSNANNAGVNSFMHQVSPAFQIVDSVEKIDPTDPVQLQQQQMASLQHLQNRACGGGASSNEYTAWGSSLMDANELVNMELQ
How it was run: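 Binding signal here means per-feature fluorescence intensity in arbitrary units. The values were read on an Axon 4000B scanner after a custom Agilent array, double-stranded by primer extension with Cy5-dUTP, was incubated with 200 nM protein at 25 °C for 1 h in PBS with 2% BSA, salmon testes DNA and 50 µM zinc acetate, then washed. The proteins were transcription factors with an N-terminal polyhistidine tag and DsRed, expressed in E. coli BL21-CodonPlus and purified on Ni–NTA.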
In the case of “GGGGACATTACTCCGTGGTTTACATGTCATCCAAATAGTTCGGAGTCACCTAGTGCAG”, the binding signal was 5320 fluorescence intensity (a.u.).
With “GTTGAATTCTGTGCGTGTAAGCAGACCTGCATTGCCGTCGCGGAGTCACCTAGTGCAG” the binding signal was 3170 fluorescence intensity (a.u.).
“TAGCTCGTACTCCTACATCGTAGCCACCGCGCCTCCCATGCGGAGTCACCTAGTGCAG” was tested, and the binding signal was 3640 fluorescence intensity (a.u.).
With “CATATTATAAAATGTTGTGCTAATTATTATCGGTGTATATCGGAGTCACCTAGTGCAG” the binding signal was 22300 fluorescence intensity (a.u.).
For “AATTAATCCATTATTAACAAATGTTTACTGTAGCATCACACGGAGTCACCTAGTGCAG”, the binding signal was 51600 fluorescence intensity (a.u.).
“TTCAAATGCCACCTAAACGCCACGTCAACCCCATAGACTACGGAGTCACCTAGTGCAG” was tested, and the binding signal was 15600 fluorescence intensity (a.u.).
In the case of “AAGGTTTGGAACATTCTGTTACCTATGAATACTGCACAGGCGGAGTCACCTAGTGCAG”, the binding signal was 11700 fluorescence intensity (a.u.).
In the case of “CGAGACTGACAAGGCATTCCAGACACTTAAACAAGCACTGCGGAGTCACCTAGTGCAG”, the binding signal was 3350 fluorescence intensity (a.u.).
“TGCGCCGATAGCTCCTGTCAACGTGTCACGCGCTGCGCCTCGGAGTCACCTAGTGCAG” was tested, and the binding signal was 8650 fluorescence intensity (a.u.).
“AAAGATCAGAGAGACTACTAATCCGGTTTATTTACTGGCACGGAGTCACCTAGTGCAG” was tested, and the binding signal was 44100 fluorescence intensity (a.u.).
With “CATCACGCTGACGTGTCCTTTCGTTTGGACACGGACATCTCGGAGTCACCTAGTGCAG” the binding signal was 15000 fluorescence intensity (a.u.).
In the case of “GTGTGATTATCTTCTCCATACCATCTCGTGCTACATGCGCCGGAGTCACCTAGTGCAG”, the binding signal was 40000 fluorescence intensity (a.u.).
For “CCAGCATCTGACACATCCTTTCCTAGCTGATCGACTCCATCGGAGTCACCTAGTGCAG”, the binding signal was 3420 fluorescence intensity (a.u.).
With “CCTAATTAATCCATAATTATCAAAAGTTTACTGTAGCATCCGGAGTCACCTAGTGCAG” the binding signal was 27800 fluorescence intensity (a.u.).
In the case of “TGCATGTACGATACTGGAGCTGATCCTCGCCATCATATCCCGGAGTCACCTAGTGCAG”, the binding signal was 3160 fluorescence intensity (a.u.).
For “GTGTGGGGCCACGTCACAGTGGGCCCCATATGTCGGTGGGCGGAGTCACCTAGTGCAG”, the binding signal was 12700 fluorescence intensity (a.u.).
In the case of “TTTCTTTTCTTCTTTCCTTCTCCCCACGGAGGTGTACGTACGGAGTCACCTAGTGCAG”, the binding signal was 3440 fluorescence intensity (a.u.).
In the case of “CTGGACACCTCACGAAGTCTCAAACTGCTGTTTGTTCTCACGGAGTCACCTAGTGCAG”, the binding signal was 4230 fluorescence intensity (a.u.).
For “TCCCTCCCTCCGCCGCGCCACGCCCACCCACGCATCCATCCGGAGTCACCTAGTGCAG”, the binding signal was 4110 fluorescence intensity (a.u.).
For “ATGCAAAAGATATATAGGCTTGTTTTACTGAAGGTGGCTTCGGAGTCACCTAGTGCAG”, the binding signal was 39100 fluorescence intensity (a.u.).
With “CACCTGCAGCTGCCACGTCAGAGCCACGTCGGATTCCAACCGGAGTCACCTAGTGCAG” the binding signal was 40800 fluorescence intensity (a.u.).
In the case of “TTCTCCCACCGCATCCTCTCTCCCCTTGAGTATTTACTTTCGGAGTCACCTAGTGCAG”, the binding signal was 3420 fluorescence intensity (a.u.).
For “GCGAGCTCCTGGAGGCGGCGAGGGCGCCGGAGTTCGCGGGCGGAGTCACCTAGTGCAG”, the binding signal was 37200 fluorescence intensity (a.u.).
For “TATATCTAGTTTGCTCAGACCTACTGCTATTTCTTTCTGACGGAGTCACCTAGTGCAG”, the binding signal was 41200 fluorescence intensity (a.u.).
With “TCATCTCATCTCTCCACGTCACCCGACTCCGACTCCGTGGCGGAGTCACCTAGTGCAG” the binding signal was 16900 fluorescence intensity (a.u.).

Source: publication PMC7819943, “Rice protein-binding microarrays: a tool to detect cis-acting elements near promoter regions in rice”
